# Measured values from ChEMBL document CHEMBL3988442, “University of Dundee, Small-Polar-MMV Screening Library” (2021).
# About 950 (1.4%) of roughly 69,000 compounds showed an effect of 50% or more. The sample as a whole holds a higher share of strong results than the screen did.
# Tested on: Mycobacterium tuberculosis
# Assay: Cornell M. t heat shock assay; also: in the data most compounds retested in dose-response had high values
# Type: functional, organism-based
# Parameters: dose or concentration left out as unconfirmed
row,Structure (SMILES),Percent Effect [%]
1,O=C(CCC(=O)N1CCC(c2noc3cc(F)ccc23)CC1)NC1CC1,83.45
2,O=C(CN1C(=O)CCNC1=O)N1CCOC(c2ccc(F)cc2)C1 (configuration not stated),12.93
3,Cc1ccc(C(C)NC(=O)Cc2c(C)nc3cc(=O)[nH]n3c2C)s1 (configuration not stated),66.66
4,CCN(C)c1ncnc2c1CCN(Cc1csc(C)n1)CC2.O=C(O)C(F)(F)F.O=C(O)C(F)(F)F,2.134
5,Cc1cc(CN2CCCC2c2noc(C3CC3)n2)c2ccccc2n1 (configuration not stated),31.64
6,CCN1C[C@@H]2[C@@H](OC)CCN(S(=O)(=O)c3ccccc3)[C@@H]2C1.O=C(O)C(F)(F)F,-5.885
7,O=C(O)C(F)(F)F.O=C1[C@H]2CN(Cc3ccco3)C[C@H]2CN1c1ccsc1,26.88
8,N#Cc1cccc(C(=O)N2CC[C@H]3[C@H]2CCN3CC2CC2)c1.O=C(O)C(F)(F)F,-24.15
9,COc1ccc(CC(=O)NCC(O)c2sccc2C)cc1OC (configuration not stated),0.2606
10,Cc1cnn(CC(C)NCc2csc(-c3ccco3)n2)c1 (configuration not stated),29.87
11,CC(C)CS(=O)(=O)N1C[C@H]2C[C@H](C(=O)N(C)C)[C@@H](C1)O2,1.328
12,CCNC(=O)c1ccnc(N2CCCC(COc3ccccc3C)C2)c1 (configuration not stated),-1.28
13,O=C(O)C(F)(F)F.O=C1CC[C@H]2[C@H](CCN2C(=O)C2CCCO2)N1Cc1cccnc1 (some centres not stated),1.298
14,CC(C)c1ncc2c(n1)CN(Cc1noc(-c3ccccc3)n1)CC2,59.47
15,Cc1ccc(CN2CCc3onc(C(=O)Nc4cccnc4)c3C2)o1.O=C(O)C(F)(F)F.O=C(O)C(F)(F)F,26.18
16,O=C(CC1CCCO1)NCCCC(=O)Nc1ccc(Cl)cc1 (configuration not stated),63.53
17,CCCOC1CCCN(c2nc(COC)nc3c2cnn3C)C1 (configuration not stated),67.42
18,CCCNc1cc(-c2c[nH]nc2C2CCN(C(=O)C3CCC3)C2)ccn1 (configuration not stated),-8.816
19,CCn1ncc2c1C(COC)N(C(=O)c1cccs1)CC2.O=C(O)C(F)(F)F (configuration not stated),19.39

row,Structure (SMILES),Percent Effect [%]
1,Cc1ccc(CN(CCCn2ccnc2)Cc2cc(F)ccc2F)s1.O=C(O)CC(O)(CC(=O)O)C(=O)O,105.9
2,Cc1ccc(Cl)cc1N1CCC(CNC(=O)CCn2ccnc2)C1 (configuration not stated),172.3
3,CN(C)CCN1CCO[C@@H]2CN(C(=O)c3cccs3)CC[C@@H]2C1.O=C(O)C(F)(F)F.O=C(O)C(F)(F)F,-0.5819
4,O=C(O)C(F)(F)F.O=C(O)C(F)(F)F.O=C(O)C(F)(F)F.O=C1NC2(CCN(Cc3cccnc3)CC2)CC1c1cccnc1 (configuration not stated),-25.56
5,O=C1c2c(O)cc(O)cc2O[C@@H](c2ccc(O)cc2)[C@@H]1O,53.66
6,CSCC[C@@H](CO)Nc1ccc(-c2nc(-c3ccccc3C)no2)cn1,-15.48
7,Cc1ccc(CN(CCCn2ccnc2)Cc2cccs2)s1.O=C(O)CC(O)(CC(=O)O)C(=O)O,106
8,NC(=O)N1CC[C@H]2CO[C@H](CNC(=O)c3ccnnc3)[C@H]2C1,-0.7451
9,Cc1c(CN2CC[C@@H](N3CCC(O)CC3)[C@H](O)C2)[nH]c2ccc(Cl)cc12,15.96
10,COc1ccc(CN(Cc2ccccn2)Cc2cncn2C)cc1.O=C(O)CC(O)(CC(=O)O)C(=O)O,72.33
11,CC(C)n1cc(N2Cc3nc(N4CCOCC4)ncc3C2=O)cn1,-21.77
12,CN(C)C(=O)CN1CCc2ncnc(N(C)C)c2CC1.O=C(O)C(F)(F)F,23.34
13,O=C(O)C(F)(F)F.O=C1[C@H]2CN(Cc3nccs3)C[C@H]2CN1c1cncnc1,-2.915
14,COc1ccc(CNc2c(C)nn(C(C)C)c2C)cc1OC.Cl,12.96
15,Cc1cnn(C2CN(Cc3noc(C)n3)C2)c1,1.101
16,COCCN1CCCC12CCN(C(=O)CC1CCCC1)CC2.O=C(O)C(F)(F)F,-21.16
17,COCC(=O)N1CCN(Cn2nc(C)c(Br)c2C)CC1,-1.426
18,Cc1noc(C)c1CN1CCn2cc(CNc3ccccn3)nc2C1.O=C(O)C(F)(F)F.O=C(O)C(F)(F)F,4.3
19,Cc1nc(Nc2ncc(C)s2)cc(C2CCCN2)n1.Cl (configuration not stated),6.055

row,Structure (SMILES),Percent Effect [%]
1,CN(C)CCOCC1CN(Cc2cccs2)Cc2ccnn2C1.O=C(O)C(F)(F)F.O=C(O)C(F)(F)F.O=C(O)C(F)(F)F (configuration not stated),-22.31
2,CCOCc1cnc2n1CCN(C(=O)c1ccccc1)C2C (configuration not stated),53.26
3,CC(C)N1CCN(C(=O)c2csc3nc(-c4ccc(Cl)cc4)cn23)CC1,2.331
4,Cc1csc(CN2CCn3c(COc4cccnc4)cnc3C2C)n1.O=C(O)C(F)(F)F.O=C(O)C(F)(F)F (configuration not stated),18.26
5,Clc1cc(CN2CCCC(Cn3cncn3)C2)c2ncccc2c1 (configuration not stated),-4.966
6,O=C(O)C(F)(F)F.O=C(O)C(F)(F)F.O=C(O)C(F)(F)F.c1ccc(NCc2cn3c(n2)CN(Cc2cccnc2)CC3)nc1,2.185
7,O=C(NCc1ccccn1)[C@H]1COC[C@H]2CN(C3CCCC3)C[C@H]21.O=C(O)C(F)(F)F.O=C(O)C(F)(F)F,-26.6
8,Cc1nc(C2(O)CCCNCC2)sc1CCOc1ccccc1Cl.Cl (configuration not stated),-14.1
9,Cc1cccc(Cc2cc(C)nc(C3CCCNC3)c2)c1 (configuration not stated),-6.804
10,COc1ccc(CNCC2CCN(c3ccccc3OC)C2)cc1O (configuration not stated),2.532
11,CCc1cnc(N)nc1NC(C)c1cnn(C)c1 (configuration not stated),-5.78
12,O=C(c1nc(COc2ccc3c(c2)OCO3)no1)N1CCCC1,24.96
13,Cc1oncc1C(=O)N1CC[C@@H]2[C@@H]1CC(=O)N2Cc1cccnc1.O=C(O)C(F)(F)F,26.27
14,c1ccc(-c2nc(CN3CCOC(Cn4cccn4)C3)no2)cc1 (configuration not stated),2.98
15,Cc1cccc(CN2C[C@@H]3OCCN(CC(=O)N(C)C)[C@@H]3C2)c1.O=C(O)C(F)(F)F,42.49
16,CC(=O)N1N=C(Cc2ccccc2)OC1C(=O)NCC(=O)OC(C)(C)C (configuration not stated),11.49
17,CC(C)CN1Cc2nc(N3CCCC3)ncc2C1=O,-13.83
18,CCCC(=O)N1CCCC(c2cc3cccnc3c(O)n2)C1 (configuration not stated),-27.54
19,CNC(=O)CN1CCOCC2(CCCN(CCc3ccccc3)C2)C1.O=C(O)C(F)(F)F.O=C(O)C(F)(F)F (configuration not stated),-11.41
